From PubChem
697 NFkB inh = lowers PMA/ionomycin-induced NF-kB signal in 697 B cells; 697 B-cell NF-kB luciferase reporter, 16 h; inhibition, % at 4 µM; 0.33% of 330,000 active; AID 435022; in the data active = inhibition above about 35%
Mdm2 MdmX PPI = human Mdm2/MdmX binding inhibition | O15151+Q00987 | SaOS-2 split-luciferase Mdm2/MdmX complementation, luminescence | inhibition, % at 8 µM | 3% of 330,000 active;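 active = inhibition of at least 50% at 8 µM in the primary screen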
Target sequence (O15151 whole entry, looked up): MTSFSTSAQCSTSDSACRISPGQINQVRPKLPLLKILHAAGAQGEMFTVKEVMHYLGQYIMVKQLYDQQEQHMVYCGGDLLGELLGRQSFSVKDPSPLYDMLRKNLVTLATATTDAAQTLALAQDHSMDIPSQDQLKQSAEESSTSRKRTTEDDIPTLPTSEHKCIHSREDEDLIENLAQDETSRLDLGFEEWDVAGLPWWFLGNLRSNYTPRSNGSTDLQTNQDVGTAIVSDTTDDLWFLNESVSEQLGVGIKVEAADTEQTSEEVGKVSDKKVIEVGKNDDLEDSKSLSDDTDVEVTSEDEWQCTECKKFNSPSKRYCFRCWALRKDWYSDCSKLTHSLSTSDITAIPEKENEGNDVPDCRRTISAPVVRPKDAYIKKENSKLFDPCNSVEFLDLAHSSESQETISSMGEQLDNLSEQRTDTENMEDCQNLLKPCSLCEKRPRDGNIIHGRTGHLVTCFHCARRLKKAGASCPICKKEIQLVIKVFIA
Target sequence (Q00987 whole entry, looked up): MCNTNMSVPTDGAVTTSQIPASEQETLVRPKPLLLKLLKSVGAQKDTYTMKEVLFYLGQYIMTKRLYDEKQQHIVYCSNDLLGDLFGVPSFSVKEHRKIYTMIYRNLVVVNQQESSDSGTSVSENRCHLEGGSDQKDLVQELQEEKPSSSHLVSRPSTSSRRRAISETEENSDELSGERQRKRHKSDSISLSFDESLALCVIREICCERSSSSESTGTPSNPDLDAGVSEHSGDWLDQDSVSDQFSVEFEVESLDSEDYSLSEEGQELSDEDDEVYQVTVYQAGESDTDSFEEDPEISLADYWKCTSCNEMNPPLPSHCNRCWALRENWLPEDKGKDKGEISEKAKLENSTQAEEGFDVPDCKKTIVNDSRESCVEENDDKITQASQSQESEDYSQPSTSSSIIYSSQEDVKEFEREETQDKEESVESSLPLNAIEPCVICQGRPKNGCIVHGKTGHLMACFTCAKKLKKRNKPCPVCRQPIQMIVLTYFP
NTR1 agonist = NTR1 (human) agonism. P30989. NTR1-U2OS beta-arrestin-GFP spot imaging, agonist mode. activation, % at 20 µM. 0.17% of 330,000 active. AID 493036;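 active = activation at or above 40% of the spot to cytoplasm intensity ratio, with at least 20 cells analyzed; inconclusive = wells under 20 cells, flagged as cytotoxic or low count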;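 also: 0% = DMSO without peptide and 100% = 100 nM NTR1 peptide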
Jurkat NFkB inh = inhibitors of the PMA/ionomycin-induced NF-kB reporter in Jurkat cells | PMA/ionomycin-induced NF-kB luciferase reporter, luminescence | inhibition, % at 4 µM | 0.53% of 330,000 active | AID 435003; in the data active = inhibition above about 50%
Beta apoptosis = blocks beta cell apoptosis; INS-1E cytokine-induced death, ATP luminescence, 48 h; percent of positive-control rescue, neutral wells zero; protection from apoptosis, % (concentration not given with the values); 0.8% of 300,000 active;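 active = Every replicate reaches about 75%, or at least half do and their mean reaches it too, limit read from the data; inconclusive = At least half of replicates reach the limit but their mean does not; inactive = Under half of replicates reach the limit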;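 also: 0% = cytokine-treated negative control wells and 100% = positive control rescue; higher means more ATP so stronger rescue from cytokine killing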
Bfl-1 A1 inh = inhibitors of the anti-apoptotic protein A1, read as caspase activation; MEF A1-2A-BIM cells, Caspase-Glo 3/7 luminescence, 3 h; percent of clofoctol response, vehicle zero; caspase activation, % (no concentration beside the values); 0.066% of 330,000 active;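 active = over half of replicate activation scores above 10%, or exactly half above 10 with the replicate mean above 10; inconclusive = replicate mean below 10 yet half the replicates above 10; inactive = over half of replicates below 10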
Starred values were filed as active, the others as inactive; ? = inconclusive; . = no result given. An excerpt weighted towards active compounds, which were near 3.8% of everything screened.

SMILES	697 NFkB inh	Mdm2 MdmX PPI	NTR1 agonist	Jurkat NFkB inh	Beta apoptosis	Bfl-1 A1 inh
COc1ccc(NC(=O)Nc2cc3oc4ccccc4c3cc2OC)cc1	-6	-8	23	-25	4	0
Cc1cc(C)c2c(N)c3cccc(C)c3nc2n1	.	.	.	.	98*	2
Nc1ccc(S(=O)(=O)c2ccccc2)nc1	1	5	-1	-3	-6	1
CCN(CC)CCCNC1=C(Cl)C(=O)c2ccccc2C1=O	20	17	-1	-3	98*	0
Cc1cc(/C=C2/SC(=S)N(c3ccc([N+](=O)[O-])cc3)C2=O)c(C)n1-c1cccnc1	22	32	0	45	106*	-1
Cc1occc1C(=O)N1CCN(S(=O)(=O)c2ccc(F)cc2)CC1	10	-31	-2	-6	-3	0
CC#CC[N+](C)(C)CCCCCCCC	-10	8	1	16	131*	-2
CN1/C(=C\C=N\NC(=O)c2ccc(O)cc2)C(C)(C)c2ccccc21	-6	28	4	39	113*	0
CCSc1ccc(NC(=O)c2cccnc2)cc1	-42	-22	-2	-17	104*	-3
Cc1ccc(S(=O)(=O)N2CCN(c3ccccc3)CC2)c(C)c1	-4	11	0	3	6	0
Cc1csc(=O)n1CCC(=O)OCC(=O)c1c(N)n(CC(C)C)c(=O)n(C)c1=O	16	31	-1	12	-2	0
O=C(Nc1ccc(OC(F)F)c(Cl)c1)C(c1ccccc1)c1ccccc1	-6	19	3	-9	95*	0
Cc1cc(/C=C2/SC(=S)N(c3cccc(Cl)c3)C2=O)c(C)n1-c1cccnc1	3	7	-8	-6	125*	0
CN(Cc1cccc(Cl)c1Cl)C(=O)c1cc(S(=O)(=O)N2CCOCC2)ccc1F	1	-20	4	-13	-16	-1
COC(=O)C1=C(N)Oc2cc(C)n(CC3CCCO3)c(=O)c2C1c1ccccc1OC (stereo not given)	17	9	0	6	0	0
CCOC(=S)SCC(=O)Nc1nccs1	12	19	0	-2	-1	0
COc1ccc(OCCNC(=S)Nc2cccc3ccccc23)cc1	5	-11	2	-2	4	0
Cc1ccc(C2C(C=Nc3c(C)n(C)n(-c4ccccc4)c3=O)=C(c3ccccc3)Oc3ccccc32)cc1 (stereo not given)	-27	27	1	15	80*	1
CCOc1ccc(S(=O)(=O)NCCC(=O)OCC(=O)NC(=O)c2cccn2C)cc1	-3	6	2	-5	-5	0
Cc1sc2ncnc(NCC3COc4ccccc4O3)c2c1C (stereo not given)	.	.	.	.	130*	0
Nc1nc(-c2ccccn2)nc(N)c1Cc1ccc(Cl)cc1Cl	5	40	2	-16	96*	0
O=C(c1ccco1)c1coc2c1cc(O)c1ccccc12	-3	-17	6	-9	100*	-1
CNc1nc(SC)nc2ccccc12	11	5	-1	8	0	0
Cc1c(C(=O)N2CCC[C@H]2CO)oc2c(F)cccc12	-40	-29	0	-36	.	0
N#CC(C#N)=C(Nc1ccc(F)cc1)SCc1cccc(Br)c1	.	.	.	.	105*	0
SMILES	697 NFkB inh	Mdm2 MdmX PPI	NTR1 agonist	Jurkat NFkB inh	Beta apoptosis	Bfl-1 A1 inh
Cc1nonc1NC(=O)CSc1nc2c(C)cccc2cc1C#N	-4	-78	-3	-27	1	0
COc1ccc(NC(=O)COC(=O)CCc2ccc(S(=O)(=O)N3CCOCC3)cc2)c(OC)c1	-6	26	-1	0	1	0
COc1ccc(/C=N/OCC(=O)N=Nc2c(O)[nH]c3ccc(Br)cc23)cc1OC	8	10	6	4	-7	0
CCc1ccc(NC(=O)c2noc3c2CCC3)cc1	-229	-60	-1	-135	0	-5
CC(C)(C)c1ccc(C(=O)Nc2ccc(C(=O)NCc3cccnc3)cc2)cc1	-9	-12	2	11	113*	1
Cc1ccccc1CNc1ccc(C(CC(N)=O)NC(=O)c2ccc(Br)cc2)cc1[N+](=O)[O-] (stereo not given)	-25	3	0	-8	91*	0
COc1ccc(NC(=O)C/C(C)=N/NC(=O)c2ccccn2)c(OC)c1	-1	12	-1	-6	-7	1
COc1c(O)cc2oc(-c3ccc(O)cc3)cc(=O)c2c1O	-47	-73	1	-66	.	-9
CCN(CC)C(=O)c1cc([N+](=O)[O-])cc2c1-c1ccc([N+](=O)[O-])cc1C2=C(C#N)C#N	22	25	1	9	89*	0
Cc1cc2cc(CN3C(=O)c4ccccc4C3=O)ccc2n1C	11	5	-1	-4	100*	0
CC(C)C(=O)NC(=S)/C=C1/N(C)c2ccccc2C1(C)C	-13	28	-2	32	109*	-1
O=C(COc1ccccc1Cl)Nc1nc(-c2ccncc2)cs1	-5	30	8	22	1	-1
Cc1ccc(-c2cc(-c3ccccc3)no2)c(O)c1	.	.	.	.	-3	-9
CCOc1ccc(NC(=S)NC(=O)/C=C/c2ccc(C)cc2)c([N+](=O)[O-])c1	4	37	-1	10	71	17*
Cc1ccc(NC2=CC(=O)C(=O)c3ccccc32)c(C)c1	1	43	-2	1	101*	0
CCOc1ccc(S(=O)(=O)N(C)c2ccc(OCC(=O)Nc3nc4ccccc4s3)cc2)cc1	-1	20	3	11	92*	1
COc1ccccc1C(=O)Nn1c(C)nc2ccccc2c1=O	-10	15	1	-29	0	-1
CC1CCCCC1NS(=O)(=O)c1ccc(S(=O)(=O)NCc2ccncc2)cc1 (stereo not given)	24	-2	-1	48	77*	0
O=C(NCC(c1ccco1)N1CCCC1)c1ccc(Cl)c(S(=O)(=O)N2CCc3ccccc32)c1 (stereo not given)	-16	46	5	48	75*	-1
O=C(Oc1ccc(Oc2ccccc2)cc1)N1CCC(O)CC1	-30	-21	0	-37	-8	1
Cc1nc(C2CCC3C4CCC5=CC(=O)CC[C@]5(C)C4CC[C@]23C)cs1 (stereo not given in full)	2	39	39	50	101*	0
CC(=O)c1c(C)[nH]c(C(=O)OCC(=O)Nc2cccc(S(=O)(=O)N3CCCC3)c2)c1C	-17	7	3	46	30	2
